According to PubChem BioAssay (NCI):
About 83,000 compounds went through this panel and 20% of them were active in at least one assay; those are over-represented in the sample as a whole.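 Single-dose data. Exposure time 48 hours. Values below 10 considered active.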 Calls of active or inactive are those of the source.

Key:
Experiment in all cases: NCI-60 one-dose screen, 48 h (100 = growth as untreated, 0 = no growth, -100 = all killed)
Settings in all cases: 10 µM unless noted
[1] = tested on: NCI-H23 lung
[2] = tested on: NCI-H226 lung
[3] = tested on: NCI-H322M lung
[4] = tested on: HOP-62 NSCLC
[5] = tested on: NCI-H460 lung
[6] = tested on: HOP-92 NSCLC
[7] = tested on: NCI-H522 lung
[8] = tested on: A549/ATCC NSCLC
[9] = tested on: 786-0 renal
[10] = tested on: COLO 205 colon
[11] = tested on: DU-145 prostate
[12] = tested on: K-562 leukemia
[13] = tested on: MALME-3M melanoma
[14] = tested on: MDA-MB-231 breast
[15] = tested on: RXF 393 renal
[16] = tested on: SF-268 CNS
[17] = tested on: SF-295 CNS
[18] = tested on: SF-539 CNS
[19] = tested on: UACC-257 melanoma
[20] = tested on: M14 melanoma

Measured: growth

N#Cc1ccc(C2C3=C(CCCC3=O)OC3=C2C(=O)c2ccccc2C3=O)cc1 (stereo not given)
inactive: [1] 44.9% | [2] 114% | [3] 106% | [4] 111% | [5] 103% | [6] 76.3% | [8] 108% | [9] 94.7% | [10] 109% | [11] 86.8% | [12] 40.3% | [13] 83.4% | [15] 102% | [16] 70.9% | [17] 91.7% | [18] 30.5% | [19] 52.3% | [20] 81.8%
active: [7] 0.737% | [14] 5.78%

COc1ccc(C2=NN(c3ccc(S(N)(=O)=O)cc3)C(c3ccc(Cl)cc3)C2)c(O)c1 (stereo not given)
inactive: [1] 63.7% | [2] 84.6% | [3] 71.6% | [4] 90.2% | [5] 45% | [6] 58.6% | [7] 48.8% | [8] 33% | [9] 67.1% | [10] 69.7% | [11] 99.2% | [12] 23% | [13] 93.5% | [14] 76.5% | [15] 45.1% | [16] 83.8% | [17] 46.3% | [18] 89.9% | [19] 57.3% | [20] 51.3%

Nc1c(C(=O)c2ccccc2)sc2nc(-c3cc4ccccc4o3)cc(-c3ccc(Cl)cc3)c12
inactive: [1] 89.9% | [2] 112% | [3] 87% | [4] 102% | [5] 103% | [7] 84.7% | [8] 106% | [9] 107% | [10] 99.4% | [11] 90.8% | [12] 102% | [13] 101% | [14] 85.5% | [15] 113% | [16] 94.8% | [17] 129% | [18] 105% | [19] 104% | [20] 107%
active: [6] -6.31%

Cc1nn(-c2ccc(-c3ccc(OC(F)(F)F)cc3)cc2)c2nc(-c3ccccc3)nc(N)c12
inactive: [1] 97.7% | [2] 88.4% | [3] 86.4% | [4] 95.8% | [5] 83.2% | [6] 66.4% | [7] 83.7% | [8] 85.2% | [9] 93.8% | [10] 121% | [11] 104% | [12] 93.1% | [13] 118% | [14] 85.1% | [15] 104% | [16] 97.2% | [17] 110% | [18] 100% | [19] 101% | [20] 102%

Nc1c(C(=O)Nc2ccccc2Cl)sc2nc3c(cc12)CN(Cc1ccccc1)CC3
inactive: [1] 103% | [2] 91.5% | [3] 92.4% | [4] 104% | [5] 93.4% | [6] 109% | [7] 88.2% | [8] 112% | [9] 99% | [10] 95.5% | [11] 94% | [12] 99% | [13] 75.5% | [14] 105% | [15] 110% | [16] 81.5% | [17] 100% | [18] 102% | [19] 128% | [20] 107%

O=C(O)C(C(=O)O)c1cccc2ccccc12
inactive: [1] 99.9% | [2] 102% | [3] 101% | [4] 92.7% | [5] 104% | [6] 94.5% | [7] 88.9% | [8] 94.4% | [9] 95.4% | [10] 110% | [11] 105% | [12] 93.8% | [13] 107% | [14] 108% | [15] 107% | [16] 98% | [17] 101% | [18] 94.5% | [19] 88.1% | [20] 101%

COc1cc(NCC(=O)Nc2cc(Nc3cccc(C(F)(F)F)c3)ncn2)c(Cl)c(OC)c1Cl
inactive: [1] 91.9% | [2] 94.9% | [3] 101% | [4] 87.6% | [5] 103% | [6] 92.7% | [7] 67.8% | [8] 81.2% | [9] 97.2% | [10] 104% | [11] 97.4% | [12] 85.6% | [13] 115% | [14] 78.2% | [15] 114% | [16] 98.9% | [17] 75% | [18] 101% | [19] 88.2% | [20] 93.1%

CCSc1ccc(C2C(Br)C(=O)N2c2cc(OC)c(OC)c(OC)c2)cc1 (stereo not given)
inactive: [1] 25.2% | [2] 50.2% | [3] 50.5% | [4] 30% | [5] 10.1% | [6] 28.2% | [8] 18.2% | [11] 12.3% | [13] 70.1% | [14] 19.7% | [16] 38.7% | [17] 15.7% | [19] 45.2%
active: [7] 7.68% | [9] 8.1% | [10] -38.5% | [12] 8.26% | [15] 2.05% | [18] -1.17% | [20] 4.2%

C=C1C(=O)O[C@H]2[C@H]1CC/C(COC(=O)CCCCCCC(=O)OC/C1=C/CC[C@@]3(C)O[C@H]3[C@H]3OC(=O)C(=C)[C@@H]3CC1)=C\CC[C@@]1(C)O[C@@H]21
active: [7] -81% | [10] -64.6% | [12] 2.63% | [13] -2.86% | [14] -1.66% | [15] -72.8%
inactive: [1] 25.1% | [2] 65.2% | [3] 99.5% | [4] 83.6% | [5] 77.7% | [6] 34% | [8] 97.2% | [9] 20.9% | [11] 40.4% | [16] 54.2% | [17] 94.9% | [18] 21.1% | [19] 70.7% | [20] 30.6%

COc1cc(C(=O)N2CCN(c3ccccc3OC)CC2)c(NC(=O)c2cnccn2)cc1OCc1ccccc1
inactive: [1] 77.9% | [2] 88.3% | [3] 69.4% | [4] 84.9% | [5] 121% | [6] 10.7% | [7] 73.7% | [8] 91.8% | [9] 87.3% | [10] 99.4% | [11] 104% | [12] 10.8% | [13] 115% | [14] 73.1% | [15] 113% | [16] 114% | [17] 97.5% | [18] 88.9% | [19] 78% | [20] 98.4%

COc1cc(NC(=O)c2cc(O)c(C/C=C(\C)CCC=C(C)C)c(O)c2)cc2c1O[C@]1(C)CC[C@@H](O)C(C)(C)[C@H]1C2
inactive: [1] 25.1% | [2] 38% | [3] 41.5% | [4] 12.1% | [5] 11.4% | [7] 12.8% | [8] 14.5% | [11] 20.3% | [16] 15.7% | [19] 34.4%
active: [6] -9.24% | [9] -19% | [10] -22.3% | [12] 0.252% | [13] -18.5% | [14] -33.7% | [15] -38.7% | [17] -8.51% | [18] -51.2% | [20] -15.4%

O=C1CCC23OC(C(O)c4ccccc4N12)C1C(Br)=NOC13 (stereo not given)
inactive: [1] 99.1% | [2] 110% | [3] 107% | [4] 96.8% | [5] 110% | [6] 109% | [7] 99.9% | [8] 99.7% | [9] 94.6% | [10] 108% | [11] 107% | [12] 96.3% | [13] 102% | [14] 105% | [15] 114% | [16] 91.9% | [17] 106% | [18] 93.3% | [19] 98.1% | [20] 104%

O=C(N/N=C/C[C@@H]1[C@@H](/C=C/[C@@H](O)COc2cccc(Cl)c2)[C@H](O)C[C@@H]1O)c1ccncc1
inactive: [1] 98.2% | [2] 89.3% | [3] 101% | [4] 79.4% | [5] 102% | [6] 93.7% | [7] 69.9% | [8] 89% | [9] 105% | [10] 113% | [11] 108% | [12] 95.9% | [13] 98.1% | [14] 101% | [15] 105% | [16] 103% | [17] 99.5% | [18] 104% | [19] 77.5% | [20] 99.6%

COc1cccc(NC(=O)Nc2ccc(Nc3ncnc4[nH]c(C)c(C)c34)cc2)c1
inactive: [1] 111% | [2] 101% | [3] 114% | [4] 103% | [5] 102% | [6] 104% | [7] 90.8% | [8] 92.7% | [9] 113% | [10] 112% | [11] 110% | [12] 94.4% | [13] 122% | [14] 108% | [15] 111% | [16] 94% | [17] 95.5% | [18] 69.3% | [19] 98.3% | [20] 106%

OCCNc1nc(NCCO)nc(Nc2ccc(C3=NN(c4cc(Cl)cc(Cl)c4)C(c4ccc(C(F)(F)F)cc4)C3)cc2)n1 (stereo not given)
active: [9] 2.27% | [15] -27.2% | [17] -15.5%
inactive: [1] 56.6% | [2] 80.2% | [3] 49.1% | [4] 32.5% | [5] 14.8% | [6] 65.8% | [7] 61.2% | [8] 32.9% | [10] 25.3% | [11] 22.2% | [12] 10.7% | [13] 29.4% | [14] 42.3% | [16] 41.7% | [18] 24.3% | [19] 59.4% | [20] 36.1%
